# Measured values taken from PubChem BioAssay AID686979 (National Center for Advancing Translational Sciences (NCATS), 2013).
# About 50,000 (12%) of roughly 420,000 compounds were called active. Roughly 26% stayed inconclusive and do not appear here. For the sample, actives were picked, then their nearest neighbours and some compounds at random. A number with no mark means an inactive call. The call rests on the fitted dose curve; in most records, active means well fitted inhibition curve with a large enough effect; inconclusive means small, poorly fitted or top-dose-only effect; inactive means flat fitted curve, though single readings scatter.
# Assay: qHTS for Inhibitors of human tyrosyl-DNA phosphodiesterase 1 (TDP1): qHTS in cells in presence of CPT; further: nearly all actives have a fitted effect of over 55% in size
# Conditions: chicken DT40 Tdp1-/-;hTDP1 cells + 20 nM CPT, ATP luminescence, 48 h; series mostly up to 46.2 µM; activity change, negative = growth inhibition: at the top concentration
# How it was run: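 Cell growth measured by CellTiter-Glo luminescence after a minimum 48 h, 37 C compound exposure with 20 nM CPT in Tdp1-knockout DT40 cells stably expressing hTDP1, seeded 400/well; qHTS titration format.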
# On the % scale 0 is the no-effect control and ±100 the full control effect; potency means the concentration at half of the fitted maximal effect.
Compound,Potency,"activity change, negative = growth inhibition"
O=C(COc1ccccc1Cl)Nn1cnnc1,–,5.43%
Cc1ccc(N(CC(=O)NCC2CCCO2)C(=O)CNS(=O)(=O)c2ccc(Cl)cc2)cc1 (centres undefined),–,-2.58%
Cc1cc(C)nc(N/N=C/c2ccc([N+](=O)[O-])o2)n1,23.1 µM (active),–
CC1CCN(C(=O)CCNC(=O)c2ccccc2)CC1,–,-0.49%
O=C(NCCc1c[nH]c2ccc(Cl)cc12)c1ccc([N+](=O)[O-])cc1,–,-0.327%
O=C(NCCCN1CCOCC1)c1cc(-c2ccccc2F)no1,–,-15%
Cc1ccc(C)c(S(=O)(=O)Nc2cccc(-n3cnnn3)c2)c1,–,-20.1%
COC(=O)c1ccccc1NS(=O)(=O)c1ccc2c(c1)CCCN2C(C)=O,–,-17%
COc1cc(NC(=O)c2nc3ccccc3nc2C)cc(OC)c1OC,–,-29.3%
CCn1ccnc1CN1CCCC(C(=O)c2ccc3c4c(cccc24)CC3)C1 (centres undefined),7.31 µM (active),–
CN1CCN(CCNC(=O)Nc2ccccc2[N+](=O)[O-])CC1,–,1.85%
CC(=O)c1cccc(NC(=O)C2COc3ccccc3O2)c1 (centres undefined),inactive,–
COc1cc(NC(=O)Cn2nc(-c3ccc(C)c(C)c3)ccc2=O)cc(OC)c1,20.6 µM (active),–
CCOC(=O)C1(S(=O)(=O)c2ccc(Cl)cc2)CCN(Cc2ccccc2)CC1,–,-27.7%
CC(C)Cc1nnc(NC(=O)CCc2ccccc2)s1,–,-0.358%
CC(C)c1cc(C(=O)N/N=C/c2ccoc2)c(O)c(C(C)C)c1,–,11.1%
Cc1cc(NS(=O)(=O)c2ccc(NC(=O)c3cccnc3)cc2)nc(C)n1,–,-2%
CCOc1ccc(NC(=O)CCC(=O)N2CC(C)Oc3ccc(C)cc32)cc1 (centres undefined),25.9 µM (active),–
O=C(Nc1cccc(C(=O)N2CCCC2)c1)c1ccccc1,–,-21.7%
NS(=O)(=O)c1ccc(CNC(=S)NC(=O)c2ccco2)cc1,–,-11.2%
O=C(c1cccc(Cl)c1)N1CCN(CCc2ccncc2)CC1,–,-15.1%
COc1ccc(-c2nnc(SCc3cccnc3)o2)cc1,–,-2.9%

Compound,Potency,"activity change, negative = growth inhibition"
CCCNC(=O)c1ccc(Cl)c(Cl)c1,–,-22%
COc1ccccc1CNC(=O)C(=O)NCC(c1cccs1)S(=O)(=O)c1cccs1 (centres undefined),–,-6.96%
CC(C)(C)c1nnc(NC(=O)C2c3ccccc3Oc3ccccc32)s1,23.1 µM (active),–
CCOC(=O)C1CCN(Cc2ccc(-c3ccccc3)cc2)CC1,–,6.78%
CSc1nc2nc3c(c(=O)n2[nH]1)CCC3,–,-5.28%
CSc1ncnc2c1ncn2CCCNCc1ccco1,–,-10.8%
Cc1c(CCC(=O)O)c(=O)oc2cc(OCc3ccc(Br)cc3)ccc12,–,-1.89%
CC1=NN(C(=O)CCCc2ccccc2)C(O)(C(F)(F)F)C1 (centres undefined),inactive,–
O=C(Nc1ccc([N+](=O)[O-])cc1)OCCc1ccccn1,–,-1.97%
CC(C)(C)c1ccc(C(=O)N2CCC(C(=O)N3CCCCC3)CC2)cc1,–,-27.5%
CC1CC(C)(C)CC2(C1)NC(=O)N(CC(=O)Nc1nccs1)C2=O (centres undefined),–,1.24%
NNc1nnc(Cc2ccncc2)c2ccccc12,–,-16.8%
CCN(CC)C(=O)Cn1cc(S(=O)(=O)CC(=O)NCc2ccc3c(c2)OCO3)c2ccccc21,–,-2.09%
O=C(NCCN1CCOC1=O)C1CCC(=O)N(CCc2ccc(Cl)cc2)C1 (centres undefined),–,-3.33%
O=C(Nc1ccc(Cl)cc1)c1cnn2c1NC(=C1CC1)C=C2C(F)F,–,3.58%
OCC(O)C1OCOC(C(O)CO)C1O (centres undefined),–,0.303%
COc1ccc(C(=O)NCCn2nc(C)cc2C)cc1OC1CCN(C(C)=O)CC1,–,-1.37%
Cc1c(NC(=O)C(C)OC(=O)c2cc3c4ccccc4n(C)c3s2)c(=O)n(-c2ccccc2)n1C (centres undefined),–,-24.5%
O=c1c2ccccc2nc2n1C(CSCc1cccc(C(F)(F)F)c1)CS2 (centres undefined),3.66 µM (active),–
O=C(N/C(=C\c1ccc(O)cc1)C(=O)N1CCCCC1)c1ccccc1,–,-0.525%
CCc1cccc(NC(=S)N(CCN(C)C)C2CCN(C(C)C)CC2)c1,–,-24%
COc1ccc(NC(=O)C2CCCN(S(=O)(=O)c3cccc4nonc34)C2)cc1Cl (centres undefined),–,-7.61%

Compound,Potency,"activity change, negative = growth inhibition"
O=C(CN1CCOCC1)N/N=C/c1ccc(-c2ccc(Br)cc2)o1,–,15.3%
Cc1cccc(NC(=O)C2CCN(S(=O)(=O)c3c(C)noc3/C=C/c3ccco3)CC2)c1,16.4 µM (active),–
O=C(O)CCn1cc(/C=C/C(=O)c2ccc(Cl)cc2)c(-c2cccc(Br)c2)n1,20.6 µM (active),–
NC(=O)c1oc2ccccc2c1NC(=O)CS(=O)(=O)c1ccccc1,–,-14.5%
Cc1cc(-c2ccnc(-n3ncc(C(=O)NC(C)(C)CO)c3C3CC3)n2)c(C)s1,–,3.64% [at 9.04 µM]
CCOC(=O)C1C(c2ccc(O)cc2)NC(=O)NC1(O)C(F)(F)F (centres undefined),–,-3.04%
O=C(COC(=O)Cc1ccccc1F)NNC(=O)c1ccc(Cl)cc1,–,-7.31%
Cc1cccc(C)c1NC(=O)C1CCCN1C(=O)OC(C)(C)C (centres undefined),11.6 µM (active),–
S=C(NCc1ccco1)NCc1ccccc1Cl,–,14.8%
Cc1nc(S(=O)(=O)c2ccc(Br)cc2)nc2c1CCC2,–,21.9%
CC1CN(Cc2ccccc2)C(=S)NC1=O (centres undefined),–,7.52%
Cc1cc(C(C)(C)C)oc1C(=O)N(CC(=O)NC1CCCC1)Cc1ccc(Cl)cc1,9.2 µM (active),–
CCc1ccc(NC(=O)CC2C(=O)NCCN2C(=S)Nc2ccccc2)cc1 (centres undefined),–,-7.73%
COc1ccc(OCc2ccc(-c3nc(C#N)c(N4CCN(c5ccccc5)CC4)o3)o2)cc1,–,1.42%
CCOC(=O)N1CCN(Cc2nc3ccc([N+](=O)[O-])cc3c(=O)n2-c2cccc(OC)c2)CC1,–,-29.6%
Cc1cc(NC(=O)/C=C/C(=O)N(c2ccccc2C)C(C(=O)NC2CCCC2)c2ccc(F)cc2)no1 (centres undefined),20.6 µM (active),–
CN(CCC(=O)Nc1cc(S(=O)(=O)N(C)C)ccc1Cl)CC(=O)Nc1ccc(F)cc1,–,5.34%
CSc1nc(O)c(Cc2ccccc2)c(=O)[nH]1,–,-2.58%
C(=Nc1ccc(/C=C/c2ccnc3ccccc23)cc1)c1cc2c3c(c1)CCCN3CCC2,11.2 µM (active),–
Cc1nn(-c2ncccn2)c2c1C(=O)CC(C)(C)C2Br (centres undefined),20.6 µM (active),–
